Inconclusive results are not listed. Active and inactive are the calls of the source. The calls were made as follows, unless noted: active = hit-call score of the fitted dose curve at least 0.9, where 1 is the maximum; inactive = score below 0.9.
Columns and labels:
[1] = CCTE_Shafer_MEA_dev_firing_rate_mean: CCTE's Neural Network Formation Assay for Mean Firing Rate, Shafer Lab (AID 2284031)
Procedure, shortened: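 Primary rat cortical neurons on 48-well, 16-electrode MEAs (PEI-coated, laminin at plating), exposed from day 0 with compound renewed at DIV 5 and 9. Spikes recorded DIV 5, 7, 9, 12; well-mean firing rate collapsed to trapezoidal AUC, loss-of-signal vs DMSO.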

[2] = CCTE_Shafer_MEA_dev_per_burst_spike_percent: CCTE's Neural Network Formation Assay for Percent of Spikes in a Burst, Shafer Lab (AID 2284032)
Procedure, shortened: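 Rat primary cortical neurons on 16-electrode MEA wells, dosed from plating day 0 for 12 days with renewal on DIV 5 and 9; spikes-in-bursts percentage averaged over bursting electrodes, collapsed as AUC across days 5, 7, 9, 12; loss direction versus DMSO.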

[3] = CCTE_Shafer_MEA_dev_active_electrodes_number: CCTE's Neural Network Formation Assay for Number of Active Electrodes, Shafer Lab (AID 2284040; active = hit-call score of the fitted dose curve at least 0.9, where 1 is the maximum;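 also: potency for loss of active electrodes versus DMSO so lower counts are hits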)
Procedure, shortened: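 Rat cortical primary cultures, 1.5 x 10^5 cells/well, PEI-coated MEA, laminin drop. Continuous exposure DIV 0–12; full media/compound change DIV 5, 9. Readout: electrodes with mean firing ≥5 spikes/min; AUC across days; loss vs DMSO.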

[4] = CCTE_Shafer_MEA_dev_burst_rate: CCTE's Neural Network Formation Assay for Burst Rate, Shafer Lab (AID 2284042)
Procedure, shortened: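 Primary rat cortical neurons on PEI-coated 48-well MEA plates (laminin added with cells at plating) (16 electrodes/well), exposed from plating to day 12, dosing renewed at DIV 5 and 9. Burst rate averaged over active electrodes, recorded DIV 5, 7, 9, 12, summarized as AUC; loss versus DMSO.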

[5] = CCTE_Shafer_MEA_dev_bursting_electrodes_number: CCTE's Neural Network Formation Assay for Number of Bursting Electrodes, Shafer Lab (AID 2284043; active = hit-call score of the fitted dose curve at least 0.9, where 1 is the maximum)
Procedure, shortened: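 Primary rat cortical neurons plated on 16-electrode MEA wells, exposed from day 0 with compound renewed at DIV 5 and 9. Electrodes bursting ≥1 burst per 2 min counted on days 5, 7, 9 and 12; trapezoidal AUC across days, fitted for loss versus DMSO.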

[6] = CCTE_Shafer_MEA_dev_per_burst_interspike_interval: CCTE's Neural Network Formation Assay for Burst Interspike Interval, Shafer Lab (AID 2284044);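 also: mean spike spacing inside bursts as AUC over recordings on days 5 7 9 12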
Procedure, shortened: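 Primary rat cortical neurons on 48-well MEA plates, exposed from day 0 through day 12, treatment renewed at DIV 5 and 9. Within-burst interspike interval recorded days 5, 7, 9, 12, well-averaged, summarised as AUC; negative fit versus DMSO.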

[7] = CCTE_Shafer_MEA_dev_burst_duration_mean: CCTE's Neural Network Formation Assay for Mean Burst Duration, Shafer Lab (AID 2284045)
Procedure, shortened: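 Primary rat cortical neurons on 48-well 16-electrode MEA plates, exposed from day 0 with renewal at DIV 5 and 9; spontaneous activity recorded on days 5, 7, 9, 12. Well-mean burst duration across bursting electrodes, collapsed as trapezoidal AUC; DMSO baseline.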

[8] = CCTE_Shafer_MEA_dev_interburst_interval_mean: CCTE's Neural Network Formation Assay for Mean Interburst Interval, Shafer Lab (AID 2284046);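 also: well-mean interburst interval of bursting electrodes as AUC over four recording days; curve fitted for decrease in interburst interval relative to DMSO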
Procedure, shortened: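 Recordings on days 5, 7, 9 and 12 give well-mean interburst interval across actively bursting electrodes, summarized as area under the curve. Cultures: rat cortical neurons, continuous exposure from day 0, compound renewed at feeds; decrease analyzed versus DMSO.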

[9] = CCTE_Shafer_MEA_dev_inter_network_spike_interval_mean: CCTE's Neural Network Formation Assay for Mean Inter-network Spike Interval, Shafer Lab (AID 2284047)
Procedure, shortened: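 Primary rat cortical neurons on 16-electrode MEA wells, exposed from plating day 0 through DIV 12, compound renewed at DIV 5 and 9 media changes. Mean interval between network-spike peaks recorded DIV 5, 7, 9, 12; collapsed as trapezoidal AUC, fitted downward versus DMSO.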

[10] = CCTE_Shafer_MEA_dev_network_spike_peak: CCTE's Neural Network Formation Assay for Mean Number of Electrodes in Network Spike, Shafer Lab (AID 2284049)
Procedure, shortened: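 Network-spike peak electrode count from recordings on days 5, 7, 9 and 12 was combined as trapezoidal area under the curve. Rat cortical cultures were treated continuously from plating, with compound renewed at each feed (DIV 5, 9); fits versus DMSO.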

[11] = CCTE_Shafer_MEA_dev_spike_duration_mean: CCTE's Neural Network Formation Assay for Mean Spike Duration, Shafer Lab (AID 2284051);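 also: mean network spike duration pooled as area under curve over DIV 5 to 12 recordings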
Procedure, shortened: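 Primary rat cortical neurons on 16-electrode MEA wells (PEI-coated, laminin in plating drop), exposed from plating through DIV 12 with compound renewed at DIV 5 and 9. Mean network-spike duration recorded DIV 5, 7, 9, 12; trapezoidal AUC across days, DMSO baseline.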

[12] = CCTE_Shafer_MEA_dev_network_spike_duration_std: CCTE's Neural Network Formation Assay for Standard Deviation of Network Spike Duration, Shafer Lab (AID 2284052);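 also: area under curve of spike duration SD across recording days 5 to 12; hits are decreases in network spike duration SD versus DMSO vehicle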
Procedure, shortened: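 Primary rat cortical neurons on PEI-coated 16-electrode MEA wells, exposed from plating day 0 through day 12 with compound renewed at DIV 5 and 9. Network spike duration SD recorded on days 5, 7, 9, 12, collapsed as trapezoidal AUC; loss-of-signal fit versus DMSO.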

[13] = CCTE_Shafer_MEA_dev_per_network_spike_spike_number_mean: CCTE's Neural Network Formation Assay for Mean Number of Spikes in a Network Spike, Shafer Lab (AID 2284053)
Procedure, shortened: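 Primary rat cortical neurons on 48-well, 16-electrode MEA plates were exposed from plating to DIV 12, with dosing renewed on DIV 5 and 9. Spikes per network spike (0.05 s peak window) were recorded on DIV 5, 7, 9 and 12 and collapsed as trapezoidal AUC versus DMSO.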

[14] = CCTE_Shafer_MEA_dev_per_network_spike_spike_percent: CCTE's Neural Network Formation Assay for Percent of Spikes in a Network Spike, Shafer Lab (AID 2284054)
Procedure, shortened: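 Rat primary cortical neurons were grown on 48-well MEA plates (16 electrodes/well), exposed from plating day 0 through day 12, with treatment renewed on DIV 5 and 9. Percent of spikes within 0.05 s network-spike peaks was measured, summarised as AUC across days 5, 7, 9, 12.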

[15] = CCTE_Shafer_MEA_dev_LDH: CCTE's Lactate Dehydrogenase Assay for Cytotoxicity in the Neural Network Formation Assay, Shafer Lab (AID 2284068; active = hit-call score of the fitted dose curve at least 0.9, where 1 is the maximum;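 also: exposure for twelve days from plating with re-dosing on DIV 5 and 9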)
Procedure, shortened: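 Primary rat cortical neurons were plated on PEI/laminin MEA plates and exposed from day 0 for twelve days, with compound renewed at DIV 5 and 9. Cytotoxicity was determined by spectrophotometric LDH assay relative to DMSO.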

[16] = CCTE_Shafer_MEA_dev_AB: CCTE's Alamar Blue Assay for Cytotoxicity in the Neural Network Formation Assay, Shafer Lab (AID 2284083; active = hit-call score of the fitted dose curve at least 0.9, where 1 is the maximum;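 also: twelve days of exposure from plating with re-dosing on DIV 5 and 9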)
Procedure, shortened: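 Primary rat cortical neurons on PEI-coated 48-well MEA plates, 1.5 x 10^5 cells/well in laminin drop; compound exposure from day 0 of plating for twelve days, renewed at medium changes on DIV 5 and 9. Viability read as resazurin reduction by fluorescence, relative to DMSO.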

[17] = CCTE_Shafer_MEA_dev_mutual_information_norm: CCTE's Neural Network Formation Assay for Mutual Information Normalization, Shafer Lab (AID 2284091)
Procedure, shortened: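 Primary rat cortical neurons on PEI-coated 48-well MEA plates, 1.5 x 10^5 cells/well, exposed from day 0 through day 12 with re-dosing at DIV 5 and 9. Mutual information between electrodes recorded days 5, 7, 9, 12; trapezoidal AUC, loss-of-signal fit versus DMSO.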

[18] = CCTE_Shafer_MEA_dev_correlation_coefficient_mean: CCTE's Neural Network Formation Assay for Mean Correlation Coefficient, Shafer Lab (AID 2284093)
Procedure, shortened: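 Spontaneous activity recorded on days 5, 7, 9 and 12 post-plating; pairwise spike correlations are averaged across active electrodes and collapsed to an area-under-curve. Rat cortical cultures are dosed from plating through 12 days, with compound renewed at media changes.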

[19] = UKN2_HCS_IMR90_neural_migration: University of Konstanz (UKN) Leist Lab Neural Crest Cell Migration Assay in human induced IMR90 Pluripotent Stem Cells (UKN2) (AID 2284204); details: actives raise or lower the signal
Procedure, shortened: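 iPSC-derived IMR90 neural crest cells seeded around stoppers on PLO/laminin/fibronectin; migration started in N2-S medium with EGF/FGF, compounds added after 24 h for 24 h. Migration into cell-free area imaged after calcein-AM/Hoechst staining; bidirectional fit versus DMSO.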

[20] = IUF_NPC1b_proliferation_BrdU_72hr: Leibniz Research Institute for Environmental Medicine (IUF) 72-hour Neural Progenitor Cell Bromodeoxyuridine (BrdU) Proliferation Assay (NPC1b) (AID 2284207)
Procedure, shortened: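 BrdU luminescence ELISA quantified DNA synthesis over the last 16 h of a 72 h exposure, fitted against DMSO. Primary hNPC spheres from gestational week 16-19 cortex grown with EGF/FGF at 37C, pH 7.2-7.6.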

[21] = IUF_NPC1a_proliferation_area_72hr: Leibniz Research Institute for Environmental Medicine (IUF) 72-hour Neural Progenitor Cell Proliferation Area Assay (NPC1a) (AID 2284208)
Procedure, shortened: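 Single 0.25–0.35 mm human fetal neural progenitor spheres in proliferation medium with EGF and FGF, exposed 72 h from plating without renewal at 37C, pH 7.2-7.6. Sphere area growth measured by automated phase-contrast imaging, relative to DMSO.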

[22] = IUF_NPC1_viability_72hr: Viability Assessment at 72 hours in the Leibniz Research Institute for Environmental Medicine (IUF) Neural Progenitor Cell Proliferation Assay (NPC1) (AID 2284209)
Procedure, shortened: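 Human fetal-cortex neural progenitor spheres (0.25–0.35 mm, one per well) grown in EGF/FGF proliferation medium at 37C, pH 7.2-7.6, exposed 72 h without renewal; viability read as alamar blue resazurin-to-resorufin fluorescence relative to DMSO.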

[23] = CCTE_Mundy_HCI_Cortical_Synap_Neur_Matur_NeuriteSpotCountPerNeuriteLength: CCTE's Synaptogenesis and Neurite Maturation Assay in rat cortical cells for Neurite Spot Count per Neurite Length, Mundy Lab (AID 2284210)
Procedure, shortened: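 Rat primary cortical cultures, AraC added at DIV 5 to suppress glia; chemical exposure from DIV 7 to DIV 12. Fixed cells stained for MAP2 and synaptophysin plus Hoechst; synaptophysin puncta per neurite length quantified by high-content imaging, relative to DMSO.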

[24] = CCTE_Mundy_HCI_Cortical_Synap_Neur_Matur_BPCount: CCTE's Synaptogenesis and Neurite Maturation Assay in rat cortical cells for Branch Point Count, Mundy Lab (AID 2284211)
Procedure, shortened: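 Branch point number is quantified by automated imaging of fluorescently labelled neurites and synapses in rat primary cortical neurons exposed from DIV 7 to DIV 12. Activity is analysed relative to DMSO negative control.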

[25] = CCTE_Mundy_HCI_Cortical_NOG_NeuriteCount: CCTE's Neurite Outgrowth Assay in rat cortical cells for Neurite Count, Mundy Lab (AID 2284212);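 also: cells fixed about two days after chemical exposure began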
Procedure, shortened: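 Neurite number per cell from high-content imaging of betaIII-tubulin immunostaining, with Hoechst nuclear counterstain.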

[26] = CCTE_Mundy_HCI_Cortical_NOG_NeuriteLength: CCTE's Neurite Outgrowth Assay in rat cortical cells for Neurite Length, Mundy Lab (AID 2284213)
Procedure, shortened: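 Neurite length was read by high-content imaging of βIII-tubulin-labelled neurites in rat primary cortical cultures. Activity was fitted relative to DMSO.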

[27] = CCTE_Mundy_HCI_Cortical_Synap_Neur_Matur_NeuriteLength: CCTE's Synaptogenesis and Neurite Maturation Assay in rat cortical cells for Neurite Length, Mundy Lab (AID 2284214)
Procedure, shortened: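 Rat primary cortical cells were plated, treated with AraC at DIV 5 to arrest glial growth, then chemical-dosed with media change at DIV 7 through DIV 12. Fixed cells stained for MAP2, synaptophysin and Hoechst; neurite length quantified by high-content imaging.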

CCOP(=O)(Oc1cnc(C(C)(C)C)nc1)OC(C)C (configuration not stated)
outcome [1]: inactive | outcome [2]: inactive | AC50 [3]: 29.2 µM (active) | outcome [4]: inactive | outcome [5]: inactive | outcome [6]: inactive | outcome [7]: inactive | outcome [8]: inactive | outcome [9]: inactive | outcome [10]: inactive | outcome [11]: inactive | outcome [12]: inactive | outcome [13]: inactive | outcome [14]: inactive | AC50 [15]: 11.4 µM (active) | AC50 [16]: 11.7 µM (active) | outcome [17]: inactive | outcome [18]: inactive | outcome [19]: inactive | AC50 [20]: 2.63 µM (active) | outcome [21]: inactive | outcome [22]: inactive | outcome [23]: inactive | outcome [24]: inactive | outcome [25]: inactive | outcome [26]: inactive | outcome [27]: inactive
